# RGS16-Gao HTS – modulators of RGS16 binding to Galphao, primary screen, biochemical, human proteins, multiplexed bead flow cytometry. Regulator of G-protein signaling 16 (Homo sapiens) + Guanine nucleotide-binding protein …. bead-based flow cytometry RGS16-Galphao binding, fluorescence; actives lie on both sides. binding response (% of control), % at 10 µM. 220,000 tested, 0.38% active. AID 1441, 2008; call rule not given here;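 note: Galphao activated by GDP with aluminum fluoride before binding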
# Target sequence (O15492 whole entry, looked up): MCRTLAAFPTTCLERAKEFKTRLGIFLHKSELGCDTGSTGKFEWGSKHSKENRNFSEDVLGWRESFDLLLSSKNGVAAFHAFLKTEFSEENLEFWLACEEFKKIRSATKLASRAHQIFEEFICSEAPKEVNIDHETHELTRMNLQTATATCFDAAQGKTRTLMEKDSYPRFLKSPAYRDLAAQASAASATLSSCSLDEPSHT
# Target sequence (P09471 whole entry, looked up): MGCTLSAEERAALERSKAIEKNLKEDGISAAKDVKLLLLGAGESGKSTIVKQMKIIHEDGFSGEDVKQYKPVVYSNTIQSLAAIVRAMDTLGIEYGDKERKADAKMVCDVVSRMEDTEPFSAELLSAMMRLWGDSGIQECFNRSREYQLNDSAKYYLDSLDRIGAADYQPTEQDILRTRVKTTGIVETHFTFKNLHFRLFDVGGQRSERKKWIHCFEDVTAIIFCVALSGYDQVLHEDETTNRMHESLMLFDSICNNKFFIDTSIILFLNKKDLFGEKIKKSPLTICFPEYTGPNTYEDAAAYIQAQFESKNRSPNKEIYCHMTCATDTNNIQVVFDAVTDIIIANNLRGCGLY
# GSH bead fluor – compound fluorescence on glutathione beads, profiling panel, artefact control, biophysical, 488/530 nm, flow cytometry; GSH beads flow cytometry, compound fluorescence 488/530 nm; active compounds read high; 190,000 tested, 0.25% active; AID 1776, 2009; fluorescence (KMESF) at 10 µM; in the data active = fluorescence above about 89;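 note: glutathione beads carrying GST-tagged Bcl family fusion proteins plus one bare bead set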
# Avidin fluor – green autofluorescence of compounds with avidin beads – biophysical, 488/530 nm, flow cytometry, artefact control, profiling panel; compound fluorescence 488/530 nm; active compounds read high; fluorescence (KMESF) at 10 µM; 220,000 tested, 0.38% active; in the data active = fluorescence above about 47
# RGS7-Gao – RGS7-Galphao binding modulators, primary screen, biochemical, multiplexed bead flow cytometry; Guanine nucleotide-binding protein G(o) subunit alpha (Homo sapiens), P09471; actives lie on both sides; binding response (% of control), % at 10 µM; 220,000 tested, 0.35% active; AID 1439, 2008; in the data active = binding response below about 49% or above about 150%; inconclusive = no clear call, values can overlap the other calls; inactive = in between;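 note: fluorescent Galphao held in activated GDP-AlF4 state binding bead-coupled RGS7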
# Target sequence (P09471 whole entry, looked up): as above
# RGS4-Gao reg – modulators of RGS4 binding to Galphao, primary screen, biochemical, multiplexed bead flow cytometry; actives lie on both sides; binding response (% of control), % at 10 µM; 220,000 tested, 0.33% active; AID 1415, 2008; in the data active = binding response below about 49% or above about 150%; inactive = in between;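 note: fluorescent Galphao activated with aluminum fluoride binding bead-coupled RGS4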
# RGS8-Gao – RGS8-Galphao binding modulators, primary screen, biochemical, multiplexed bead flow cytometry; actives lie on both sides; response (percent of control binding), % at 10 µM; 220,000 tested, 0.34% active; in the data active = response below about 60% or above about 140%; inactive = in between;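 note: Galphao activated as the GDP aluminium fluoride complex binding bead-coupled RGS8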
# Numbers stand for hits; n = inactive; u = inconclusive; x = no result shown; [ ] = dose if it differs, or a comment. An excerpt weighted towards active compounds, which were near 1.2% of everything screened.
SMILES,RGS16-Gao HTS,GSH bead fluor,Avidin fluor,RGS7-Gao,RGS4-Gao reg,RGS8-Gao
O=C(c1cnccn1)N(Cc1cccs1)C1(C(=O)NC2CCCC2)CCCCC1,n,n,n,n,n,n
CC1C(=O)CCC1(C(=O)O)c1ccccc1 (stereo unspecified),n,n,49,n,n,n
CC(C)(C)c1ccc(C(=O)NC(Cc2ccccc2)C(=O)O)cc1 (stereo unspecified),n,n,n,n,n,n
CCOC(=O)N1CCN(C(=O)/C(=C/c2ccc(Br)cc2)NC(=O)c2ccc(OC)cc2)CC1,n,n,n,n,n,n
O=C(Cn1cnc2c(nnn2Cc2ccccc2)c1=O)NCc1ccccc1Cl,n,x,n,u,n,n
O=C(CSc1nc2ccc([N+](=O)[O-])cc2[nH]1)NCCc1ccccc1,n,n,61,n,n,n
Cc1c(Br)c([N+](=O)[O-])nn1CC(=O)NCc1cccnc1,n,n,n,n,n,n
O=S(=O)(Nc1ccc(Cl)cc1)c1ccc2c(c1)CCO2,n,x,62,u,n,n
CN(C)c1nc(N2CCOCC2)nc(N(c2ccccc2)c2ccccc2)n1,n,266,n,n,n,n
Nc1c(C(=O)NCc2ccco2)sc2nc(N3CCOCC3)c3c(c12)CCCC3,n,n,62,n,n,n
COc1ccc(C(=O)Nc2ccc(N3CCOCC3)cc2)cc1OC,n,n,99,n,n,n
O=C(COc1ccc(Cl)cc1Cl)N/N=C1\CCCc2ccccc21,n,n,n,27,34,23
Cc1ccc(CSc2nnc(C(F)(F)F)n2Cc2ccc(F)cc2)cc1,n,n,n,n,n,n
CCN1CCCC1CNCC(O)COc1ccc(C(C)(C)C)cc1C (stereo unspecified),n,n,n,n,n,n
Cc1cc(NC(=O)CSc2nc(-c3ccc(F)cc3)cs2)no1,n,n,n,n,n,n
Cc1ccc(NC(=O)N2CCCC2C(=O)NCC2CCCO2)cc1 (stereo unspecified),n,n,n,n,n,n
CCOc1ccc(OCC)c(NC(=O)C2CCCN(c3ncccn3)C2)c1 (stereo unspecified),n,264,n,n,n,n
COc1cccc(-c2noc(-c3ccc(Cl)nc3)n2)c1,n,n,n,n,n,n
N/N=c1\sc2ccccc2n1-c1ccccc1,n,n,47,n,n,n
CC(Oc1ncnc2ccccc12)C(=O)Nc1cccc(S(=O)(=O)N2CCOCC2)c1 (stereo unspecified),n,n,n,n,n,n
Cc1ccc(NC(=O)CSCC#N)cc1,n,n,n,n,n,n
O=C(Nc1nc2c(s1)CCCC2=O)c1cnccn1,n,269,n,n,n,n
Cc1ccccc1CNC(=O)c1ccccc1,n,n,n,n,n,n
CCN(CC)C(=O)[C@]1(c2ccccc2)C[C@@H]1CN,n,n,n,n,n,n
O=C(Nc1ccccc1F)c1ccc(COc2ccc(Cl)cc2Cl)o1,n,n,n,n,n,n
SMILES,RGS16-Gao HTS,GSH bead fluor,Avidin fluor,RGS7-Gao,RGS4-Gao reg,RGS8-Gao
CCOC(=O)COc1c(Br)cc(/C=C2\SC(=O)N(CC(=O)N3CCCC3)C2=O)cc1OC,n,n,80,n,n,n
CCNc1nc(NCC)nc(OCCOC(C)=O)n1,n,132,n,n,n,n
CCOC(=O)Cc1csc(NC(=O)CC(C)(C)C)n1,n,n,n,n,n,n
O=c1c2ccccc2nnn1CSc1nc2ccccc2[nH]1,n,n,n,n,n,n
CS(=O)(=O)N1CCN(c2ccc([N+](=O)[O-])c(NCc3ccc(Cl)cc3)c2)CC1,n,99,n,n,n,n
O=C(Cn1cnc2ccccc21)NCc1ccccc1,n,n,58,n,n,n
CNC(=O)CC12CC3CC(CC(C3)C1)C2,n,261,n,n,n,n
Cn1nnnc1SCC(=O)NC(=O)c1cccc([N+](=O)[O-])c1,n,x,n,u,n,n
O=C(CSc1nc2ccc(Cl)cc2[nH]1)NCCc1ccccc1,n,n,n,n,n,n
COc1cc(C2/C(=C(/O)c3ccc(OCC(C)C)cc3)C(=O)C(=O)N2CCN(C)C)ccc1O (stereo unspecified),n,262,n,n,n,n
COc1ccccc1CNC(=O)Cn1cnc2ccccc2c1=O,n,234,n,n,n,n
CN(C)CCNC(=S)Nc1cccc(Cl)c1,0.9,n,n,14,22,12
COc1cccc2cc(C(=O)N3CCCCC3C)c(=O)oc12 (stereo unspecified),n,120,n,n,n,n
Cc1nc2ccccc2n1CC(O)Cn1c(C(F)(F)F)nc2ccccc21 (stereo unspecified),-16,n,n,-8.4,-28,7.0
CSc1nn2c(C(F)(F)F)cc(C(F)(F)F)nc2c1C(N)=O,n,x,n,u,n,n
CC(C)CCNC(=O)CN(C(=O)Cn1nnc(-c2ccccc2F)n1)c1cccc2c1CCCC2,0.7,n,n,12,20,12
O=C(c1cc2c(ccc3ccccc32)o1)N1CCN(c2ncc(C(F)(F)F)cc2Cl)CC1,n,277,n,n,n,n
CCCC(C(=O)NC(C)(C)C)N(C(=O)c1snc(C(N)=O)c1N)c1ccc2c(c1)OCCO2 (stereo unspecified),n,n,47,n,n,n
Cc1cc(C)n(-c2cccc(Cl)c2C#N)n1,n,x,n,u,n,n
CCOC(=O)N1CCC(N2Cc3cccc(C(=O)N4CCN(c5cccc(Cl)c5)CC4)c3C2=O)CC1,n,n,n,n,n,n
COc1ccc(C2C(C(=O)NCc3ccco3)c3ccccc3C(=O)N2C)cc1 (stereo unspecified),n,n,n,n,n,n
COc1c(N2CCN(C(=S)NCc3ccccc3)C(C)C2)c(F)cc2c(=O)c(C(=O)O)cn(C3CC3)c12 (stereo unspecified),n,n,55,n,n,n
CCOCCCNC(=O)CSc1ccccc1,n,n,51,n,n,n
O=C(NCC1CCCO1)c1cccnc1Nc1ccccc1F (stereo unspecified),n,n,52,n,n,n
Cc1ccc(OCCC(=O)OCC(=O)Nc2ccc(Cl)cn2)cc1,n,272,n,n,n,n
NC1=NS(=O)(=O)NC1c1ccc(F)cc1 (stereo unspecified),n,n,n,n,n,n
O=C(CC1C(=O)NCCN1C(=O)Nc1ccccc1)Nc1ccc2c(c1)OCCO2 (stereo unspecified),n,n,60,n,n,n
Cc1ccccc1NS(=O)(=O)c1ccc(C)c(NS(C)(=O)=O)c1C,n,n,n,n,n,n

# Assay outcomes deposited in PubChem by NMMLSC.
